RAD52 inh: inhibitors of human RAD52 DNA annealing; inhibition, % at 18.7 µM; hit rate 0.46% among 360,000; recombinant RAD52 DNA annealing, FRET fluorescence; P43351; AID 651710;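 active means every replicate showing at least 50% inhibition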
Target sequence (P43351 whole entry, looked up): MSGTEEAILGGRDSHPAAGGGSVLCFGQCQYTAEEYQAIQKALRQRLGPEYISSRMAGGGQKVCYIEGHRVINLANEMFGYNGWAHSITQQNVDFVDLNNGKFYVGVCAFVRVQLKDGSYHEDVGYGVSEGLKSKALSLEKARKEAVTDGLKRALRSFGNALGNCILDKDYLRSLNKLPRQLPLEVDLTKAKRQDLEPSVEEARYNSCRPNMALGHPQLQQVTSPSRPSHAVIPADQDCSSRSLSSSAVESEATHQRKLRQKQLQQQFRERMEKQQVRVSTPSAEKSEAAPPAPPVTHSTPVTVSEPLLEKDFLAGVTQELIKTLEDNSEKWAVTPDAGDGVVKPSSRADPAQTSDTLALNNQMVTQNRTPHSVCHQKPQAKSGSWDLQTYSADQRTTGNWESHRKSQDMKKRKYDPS
RAD54 inh: RAD54 (human) branch migration inhibition | inhibition, % at 10.4 µM | RAD54 Holliday junction branch migration, FAM/BHQ fluorescence | hit rate 0.14% among 360,000 | Q92698;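 active means mean normalized replicate activity at least 40 and at least half of replicates scoring 40 or more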;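 further: 0% = median of neutral control wells and 100% = median of positive control wells; inhibitors cause a drop in the FAM fluorescence signal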
NRP1-CendR mod: NRP-1/CendR interaction modulation. O14786. FAM-RPARPAR peptide binding to NRP-1, fluorescence polarization. inhibition, % at 25 µM. hit rate 0.85% among 360,000. AID 602438;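 active means inhibition or corrected inhibition above about 18%, plus a signal ratio from 0.5 to 1.5, limit read from the data, passing the limit was not always enough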
DNA FID counter: counter-screen for HCV NS3 helicase inhibitors: DNA intercalator displacement; DNA fluorescent intercalator displacement, fluorescence; inhibition, % at 7.9 µM; hit rate 0.17% among 290,000; in the data active means inhibition above about 37%;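 further: 0% = vehicle and 100% = reference compound; higher means more ethidium bromide displaced from hairpin DNA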
miR-122 sensor: blocks miR-122 activity in Huh7 sensor cells; hit rate 0.3% among 340,000; AID 602342; activation (reporter increase), % at 12.5 µM; Huh7 miR-122 Renilla luciferase sensor, 48 h; neutral wells = 0, positive control = 100;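 active means mean replicate activation score at least 90 and every replicate individually at or above 90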;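 further: higher luciferase means less miR-122 activity so hits act as miR-122 inhibitors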
N-glyco inh: N-linked glycosylation inhibition | D54 ERlucT glycosylation luciferase reporter, 24 h; percent of 100 nM tunicamycin response | reporter increase, % at 12.5 µM | hit rate 0.23% among 360,000;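 active means mean luciferase reporter signal, scaled so untreated is 0 and the glycosylation-blocking control 100, at or above a set limit in every replicate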;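 further: luciferase carries N-glycosylation sites so blocking glycosylation raises the light; 0% = median of neutral control wells and 100% = median of 100 nM tunicamycin wells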
Starred values were filed as active, the others as inactive; . = no result shown; ! = repeats disagree; [ ] = dose if it differs, or a comment. An excerpt weighted towards active compounds, which were near 1.5% of everything screened.

SMILES	RAD52 inh	RAD54 inh	NRP1-CendR mod	DNA FID counter	miR-122 sensor	N-glyco inh
C[C@@H]1CN([C@H](C)CO)C(=O)Cc2cc(NS(=O)(=O)c3ccc(Cl)cc3)ccc2O[C@@H]1CN(C)C(=O)Nc1ccc(C(F)(F)F)cc1	18.2	-0.3	.	.	103.3*[16.7 µM]	.
Cc1cc(C)n2c(Nc3ccc4c(c3)OCCO4)c(-c3ccccn3)nc2n1	-1.7	.	20.6*	.	.	.
OC(CN1C2=NCCN2c2ccccc21)c1ccccc1 (configuration not stated)	-15.7	-22.3	-15.7	1.3	4.8	1.6
CN1CCN(S(=O)(=O)c2ccc(N3CCc4ccccc4C3)nc2)CC1	-1.2	10.7	21.4*	3.7	1.3	-0.2
COc1ccc(CN(C)C(=O)CCNS(=O)(=O)c2ccccc2)c(OC)c1	-1.1	8.6	28.6*	.	8.5	-0.6
OC[C@@H]1[C@H](c2ccc(C#Cc3cccnc3)cc2)[C@H]2CN(Cc3ccccc3F)CCCCN12	53.9*	3.3	.	.	-4.7[16.7 µM]	.
Cc1ccc(-c2ccc([C@H]3[C@H]4CN(S(=O)(=O)c5cccc(C)c5)CCCCN4[C@H]3CO)cc2)cc1	26.4	5.2	.	.	9.1[16.7 µM]	.
CO[C@@H]1CN(C)C(=O)c2ccc(NC(=O)c3cc(C)on3)cc2OC[C@H](C)N(C(=O)C2CC2)C[C@H]1C	-12.0	-3.6	.	.	-1.2[16.7 µM]	.
COc1ccc(N/C=C/C(=O)C(C)(C)C)cc1	-8.6	-3.1	31.1*	-1.5	-3.4	1.6
O=C(Cc1csc(NC(=O)Nc2ccc(Cl)cc2)n1)NCc1cccnc1	-2.4	-0.4	34.3*	.	-2.7	-0.1
Cc1ccccc1NS(=O)(=O)c1ccc2c3c(cccc13)C(=O)N2C	3.2	4.2	12.3	-9.5	.	42.3*
CN(C)S(=O)(=O)N1CCN(c2ccc([N+](=O)[O-])c(N3CCOCC3)c2)CC1	-1.2	.	9.4	-8.8	.	-1.6
CC1(C(=O)NCc2ccccc2)CCC(=O)N1CCc1c[nH]c2ccccc12 (configuration not stated)	-8.9	-7.7	24.1*	.	2.8	2.3
CO[C@H]1CN(C)C(=O)c2cc(NC(=O)c3cnccn3)ccc2OC[C@@H](C)N(CC2CC2)C[C@H]1C	3.2	.	.	.	.	.
CN(C)c1ncnc2c1ncn2C1CCCCO1 (configuration not stated)	-15.5	4.9	4.1	.	1.4	3.6
N#Cc1c(-c2ccccc2)[nH]c(=O)[nH]c1=O	-12.4	.	27.4*	-0.3	4.6	0.1
Nc1cc2c(cc1Br)-c1c(C(=O)O)cccc1C2O (configuration not stated)	-4.0	.	14.3	.	.	35.3*
COCCNC(=O)C[C@@H]1CC[C@H]2[C@@H](COc3ccc(NC(C)=O)cc3C(=O)N2C)O1	.	0.0	.	.	183.3*[16.7 µM]	.
COC(=O)c1ccc(C)c(NS(=O)(=O)c2ccc(OC)c(OC)c2)c1	.	0.4	-8.4	-9.1	130.8*	-0.4
COC1=CC(=O)c2c(ccc3ncnc(N)c23)C1=O	0.8	.	22.4	.	-3.2	-20.4
COC(=O)c1ccccc1-c1ccc(C=O)o1	-11.2	.	-11.0	0.3	-8.9	-0.4
Cc1cc(C)c(S(=O)(=O)c2cccc(Cl)c2)c(Cl)n1	8.8	.	33.4*	-12.0	.	-1.5
CC(=O)NC(c1ccc(F)c(F)c1)c1nc(-c2ccc(C)c(C)c2)cs1 (configuration not stated)	-12.6	2.7	-4.1	.	-9.3	-1.4
Cc1noc(C)c1NC(=O)Nc1ccc2c(c1)C(=O)N([C@@H](C)CO)C[C@H](C)[C@H](CN(C)Cc1ccccc1)O2	7.8	-8.4	.	.	-2.6[16.7 µM]	.
COc1ccc2c3c([nH]c2c1)[C@@H](CO)N(C(=O)Cc1ccccc1)CC31CN(C)C1	14.8	.	.	.	.	.
C#CCOCCOCCOCCNc1nc(N2CCN(C(=O)[C@H](CCCCN)n3cc(CN)nn3)CC2)nc(N2CCN(C(=O)[C@H](CCCCN)n3cc([C@@H](N)CC(N)=O)nn3)CC2)n1	44.0	-35.7	0.6	.	.	-2.3
NC(=S)N/N=C/c1cc([N+](=O)[O-])ccc1OCCOc1ccccc1	.	-1.0	25.4*	-3.7	-9.3	-2.9
COCC(=O)N1CC2(C1)[C@H](c1ccccc1)[C@@H](CO)N2C(=O)c1ccncc1	1.0	.	.	.	.	.
CC(C)c1ccc2c(c1)C(N1CCNCC1)Cc1ccc(F)cc1S2 (configuration not stated)	1.9	.	.	.	.	.
CO[C@@H]1CN(C)C(=O)c2cc(NS(=O)(=O)C3CCCCC3)ccc2OC[C@H](C)NC[C@@H]1C	-18.4	-4.6	.	.	.	.

Compound activity: PubChem, several laboratories
